Measurements: PubChem BioAssay AID1159580 (chemical genetic matrix, 2015)
Several values for one entry are separate records, joined by “and”; a condition that tells them apart may be missing. Identical values can stand only once. In all, about 5,500 compounds went through this assay and about 2,000 (36%) were called active. Not shown: some 18% with an inconclusive outcome. No stated cut-off is given here; in the data, active means normalized growth mostly below about 0.91 (no sharp cut-off); inconclusive means no clear call, values can overlap the other calls; inactive means mostly above about 0.92. The list shows a part of the results.

Test: chemical genetic growth profiling, strain panel (AID 1159580);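 further: tested at 20 µM; growth read once vehicle control cultures reached saturation at 30 °C; 1 = growth at the plate median or of vehicle wells; lower values mean less growth of the strain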
Conditions: S. cerevisiae deletion strains, growth OD

Measured: normalized growth

NC(C(=O)O)C(O)C(=O)O (stereo not drawn)
inactive: locus YAL013W, strain DEP1, hits give low values 1.04 | locus YAL021C, strain ccr4, hits give low values 0.941 | locus YAL026C, strain drs2, hits give low values 0.998 | locus YAL030W, strain snc1, hits give low values 0.98 | locus YBL061C, strain skt5, hits give low values 0.996 | locus YBR009C, strain hhf1, hits give low values 0.955 | locus YBR021W, strain FUR4, hits give low values 0.993 | locus YBR023C, strain chs3, hits give low values 0.994 | locus YBR171W, strain sec66, hits give low values 0.997 | locus YBR229C, strain ROT2, hits give low values 1.01 | locus YBR231C, strain swc5, hits give low values 1.03 | locus YBR279W, strain paf1, hits give low values 0.993 | locus YCL011C, strain gbp2, hits give low values 0.98 | locus YCL016C, strain dcc1, hits give low values 0.978 | locus YCL029C, strain bik1, hits give low values 1.03 | locus YCL061C, strain MRC1, hits give low values 1 | locus YCL069W, strain vba3, hits give low values 0.991 | locus YCR088W, strain abp1, hits give low values 1 | locus YDL005C, strain med2, hits give low values 0.982 | locus YDL035C, strain GPR1, hits give low values 1.02 | locus YDL040C, strain nat1, hits give low values 0.996 | locus YDL074C, strain BRE1, hits give low values 1.02 | locus YDL101C, strain DUN1, hits give low values 1.02 | locus YDL134C, strain PPH21, hits give low values 1.01 | locus YDL185W, strain tfp1, hits give low values 1.02 | locus YDL192W, strain arf1, hits give low values 1.02 | locus YDR001C, strain nth1, hits give low values 0.97 | locus YDR069C, strain doa4, hits give low values 0.969 | locus YDR101C, strain arx1, hits give low values 1.04 | locus YDR137W, strain rgp1, hits give low values 0.982 | locus YDR159W, strain sac3, hits give low values 1.05 | locus YDR162C, strain NBP2, hits give low values 1.04 | locus YDR195W, strain ref2 0.973 | locus YDR297W, strain sur2, hits give low values 0.994 | locus YDR318W, strain mcm21, hits give low values 1.01 | locus YDR334W, strain swr1, hits give low values 0.983 | locus YDR335W, strain msn5, hits give low values 0.986 | locus YDR388W, hits give low values 1.02 | locus YDR392W, strain spt3, hits give low values 0.91 | locus YDR502C, strain sam2, hits give low values 1.03 | locus YEL003W, strain gim4, hits give low values 0.999 | locus YEL037C, strain rad23, hits give low values 0.983 | locus YEL061C, strain CIN8 (second series), hits give low values 0.99 | locus YEL061C, strain CIN8, hits give low values 1.01 | locus YER015W, strain faa2, hits give low values 0.997 | locus YER016W, strain bim1, hits give low values 0.991 | locus YER110C, hits give low values 1.03 | locus YER111C, strain swi4, hits give low values 0.994 | locus YER155C, strain BEM2 (second series), hits give low values 1.03 | locus YER155C, strain BEM2, hits give low values 0.983 | locus YER167W, strain BCK2, hits give low values 1.01 | locus YFR010W, strain ubp6, hits give low values 0.986 | locus YGL078C, strain dbp3, hits give low values 1.02 | locus YGL086W, strain mad1, hits give low values 1 | locus YGL167C, strain pmr1, hits give low values 0.969 | locus YGL173C, strain kem1, hits give low values 0.999 | locus YGL227W, strain vid30, hits give low values 0.997 | locus YGL240W, strain doc1, hits give low values 1 | locus YGL248W, strain PDE1, hits give low values 1.02 | locus YGL253W, strain hxk2, hits give low values 1.02 | locus YGR078C, strain PAC10, hits give low values 1.02 | locus YGR135W, strain pre9, hits give low values 1.01 | locus YGR252W, strain gcn5, hits give low values 0.999 | locus YHR013C, strain ard1, hits give low values 0.969 | locus YHR027C, strain rpn1, hits give low values 0.991 | locus YHR030C, strain SLT2, hits give low values 1 and 1.03 | locus YHR079C, strain IRE1 (second series), hits give low values 1.02 | locus YHR079C, strain IRE1, hits give low values 1.03 | locus YHR094C, strain hxt1, hits give low values 1.02 | locus YHR129C, strain ARP1, hits give low values 1.01 | locus YHR142W, strain chs7, hits give low values 0.983 | locus YHR200W, strain rpn10, hits give low values 1.02 | locus YIL066C, strain RNR3, hits give low values 1.02 | locus YIL073C, strain SPO22, hits give low values 1.09 | locus YIL125W, strain kgd1, hits give low values 1.01 | locus YIR030C, strain dcg1, hits give low values 1.02 | locus YJL092W, strain hpr5, hits give low values 0.986 | locus YJL095W, strain BCK1 (second series), hits give low values 0.993 | locus YJL095W, strain BCK1, hits give low values 1.03 and 1.06 | locus YJL115W, strain asf1, hits give low values 0.965 | locus YJL129C, strain trk1, hits give low values 1.02 | locus YJL134W, strain LCB3, hits give low values 1.01 | locus YJL154C, strain vps35, hits give low values 0.987 | locus YJL164C, strain tpk1, hits give low values 0.96 | locus YJL166W, strain qcr8, hits give low values 0.988 | locus YJL168C, strain set2, hits give low values 1.01 | locus YJL187C, strain SWE1 (second series), hits give low values 1.03 | locus YJR043C, strain POL32, hits give low values 1.02
